# CHO-K1 Ca PAM = nonselective activator or artifact in parental CHO-K1 calcium assay | 0.02% of 360,000 active | activation, % at 3 µM | ATP EC20, Fluo-8 calcium fluorescence; 0% at ATP EC20, 100% at ATP max | AID 602247;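 active = activation above the run cutoff, the mean activation of all test compounds plus 3 SD, cut at about 40% in these data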;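 also: peak over basal fluorescence ratio in a 140 s read after ATP addition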
# CHRM1 PAM = positive allosteric modulators of human M1 muscarinic receptor. CHO-K1 hM1, Fluo-8 calcium fluorescence, ACh EC20; 0% = ACh EC20, 100% = maximal ACh. AID 588819. 0.088% of 360,000 active. P11229. activation, % at 3 µM; in the data active = activation above about 19%, passing the limit was not always enough
# Target sequence (P11229 whole entry, looked up): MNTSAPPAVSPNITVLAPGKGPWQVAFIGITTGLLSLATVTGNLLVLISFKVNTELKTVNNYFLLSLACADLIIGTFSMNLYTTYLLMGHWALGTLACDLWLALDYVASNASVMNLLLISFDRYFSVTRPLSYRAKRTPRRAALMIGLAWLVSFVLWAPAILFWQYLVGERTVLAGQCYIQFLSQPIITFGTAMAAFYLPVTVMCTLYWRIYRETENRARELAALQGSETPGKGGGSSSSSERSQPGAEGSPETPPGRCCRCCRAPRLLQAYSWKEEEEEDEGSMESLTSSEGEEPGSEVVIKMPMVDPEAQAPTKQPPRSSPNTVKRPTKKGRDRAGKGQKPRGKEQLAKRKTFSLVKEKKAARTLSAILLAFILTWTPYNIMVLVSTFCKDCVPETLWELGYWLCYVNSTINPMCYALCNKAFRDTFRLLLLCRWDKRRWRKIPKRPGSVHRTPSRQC
# M1 ag = agonists of human M1 muscarinic receptor | P11229 | CHO-K1 hM1, Fluo-8 calcium fluorescence, agonist mode; 0% DMSO, 100% acetylcholine EC100 | activation, % at 3 µM | 0.33% of 360,000 active | AID 588814;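 active = activation above the run's mean compound activation plus 3 SD, cut at about 16% in these data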;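 also: peak over basal fluorescence ratio within a 140 s kinetic read after compound addition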
# CHO-K1 Ca antag = counter-screen for M1 antagonists: effect in parental CHO-K1 cells. ATP-induced calcium, Fluo-8 fluorescence. 0.6% of 360,000 active. inhibition, % at 3 µM. AID 602250;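 active = inhibition above a per-plate cutoff, the plate's mean sample inhibition plus 3 SD, cut at about 24% in these data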;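 also: 0% = DMSO plus EC80 ATP and 100% = DMSO alone without ATP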
# CHO-K1 Ca ag = counter-screen for M1 agonists: effect in parental CHO-K1 cells; 0.48% of 360,000 active; activation, % at 3 µM; Fluo-8 calcium fluorescence; scaled to maximal ATP response, vehicle zero; in the data active = activation above about 15%;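 also: untransfected CHO-K1 host cells lacking M1 receptor as counterscreen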
# CHRM1 antagonist = antagonists of human M1 muscarinic receptor; CHO-K1 hM1, Fluo-8 calcium fluorescence, ACh EC80 antagonist; inhibition, % at 3 µM; 1.3% of 360,000 active; AID 588852;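 active = percent inhibition above its own plate's cutoff, namely the mean of that plate's compound wells plus 3 SD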;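 also: peak over basal fluorescence ratio during 140 s after agonist addition; 0% = ACh EC80 plus DMSO and 100% = DMSO alone without agonist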
# The depositor's hits bear a star; . = no result given. In the library only some 2.3% were active in any assay of this set; here they are far more common.
SMILES,CHO-K1 Ca PAM,CHRM1 PAM,M1 ag,CHO-K1 Ca antag,CHO-K1 Ca ag,CHRM1 antagonist
C[C@H](CO)N1C[C@H](C)[C@@H](CN(C)C(=O)Nc2ccccc2)Oc2ccc(NC(=O)Cc3ccccc3)cc2C1=O,18.5,5.0,-6.1,-19.3,0.5,-1.8
COC(=O)c1c(C(=O)OC)c(-c2ccc(F)cc2)n2c1CS(=O)(=O)C2,1.9,12.8,0.2,3.7,0.2,-17.2
CCOC(=O)c1sc(NC(=O)CSc2nc(C)cc(C)n2)c(C#N)c1C,8.8,4.5,-1.7,-3.0,0.1,-6.8
CCN(CC)S(=O)(=O)c1cccc(C(=O)OCC(=O)c2ccc3c(c2)NC(=O)CO3)c1,-3.5,-27.3,-3.4,5.3,17.3*,32.6
Cc1cc(C)cc(NS(=O)(=O)c2c(C)[nH]c(=O)[nH]c2=O)c1,4.0,10.7,-2.4,27.1*,1.9,-15.0
O=C(Nc1ccn(CCCNCc2ccccn2)c(=O)n1)OCc1ccccc1,19.9,0.6,-9.8,-10.9,0.4,-9.1
CC(C)[C@@H]1CC[C@@H](C)C[C@H]1OC(=O)C[n+]1cc(-c2ccc(Cl)cc2)n2c1CCCCC2,12.5,-23.4,-4.2,8.8,3.3,93.5*
CN(CCc1ccccc1)C(c1ccnc2ccccc12)c1nnnn1-c1ccc2c(c1)OCCO2 (stereo not drawn),-6.6,.,.,26.1*,0.0,.
Cc1ccc(NS(=O)(=O)c2ccc(C(=O)NCC(c3ccco3)N(C)C)cc2)cc1 (stereo not drawn),11.1,-8.1,9.8,7.6,26.1*,14.6
CC1=C(C(=O)N2CCCCCC2)CC(CC(=O)NCc2cccs2)C(=O)N1Cc1ccccc1 (stereo not drawn),-3.5,6.4,-3.9,8.6,-0.7,-3.0
CC(C)Oc1ccc(C(=O)Nc2ccc(N3CCCC3)cc2)cc1,-5.7,-12.6,-8.9,12.0,-0.8,29.4*
CC1CCN(CC(=O)N2CCCc3c2c(=O)oc2ccc(OCc4ccccc4)cc32)CC1,17.2,-23.3,-5.7,-0.9,-0.7,48.9*
CC(C)Cc1ccc(C(C)C(=O)Nc2ccc(O)cc2)cc1 (stereo not drawn),6.1,-15.4,53.6*,34.1*,29.3*,50.0*
Cc1cc(C)c(OCCNCc2ccccc2)c(C)c1,23.0,6.8,-0.8,-7.6,20.3*,-10.0
O=C(/C=C/Nc1ccc(Cc2ccc(N/C=C/C(=O)C(F)(F)F)cc2)cc1)C(F)(F)F,-1.0,-3.7,-6.5,6.0,2.2,0.9
Cc1cc(O)c(C(=O)/C=C/c2ccccc2Br)c(=O)o1,8.2,8.2,0.1,5.7,18.3*,-5.2
CC(NC(=O)Nc1ccc([N+](=O)[O-])cc1)C(c1ccccc1)N1CCOCC1 (stereo not drawn),4.0,-0.6,26.0*,-1.7,49.3*,2.0
COc1ccccc1C(=O)N(CCC1CCCN1C)c1nc2ccccc2s1 (stereo not drawn),2.0,-23.2,-3.3,-9.8,6.5,51.0*
CCc1nc2ccc(C(=O)NCCNC(C)=O)cn2c1N(CC)CCOC,1.9,4.9,-2.4,-8.8,-0.3,-4.9
Cc1ccc(NC(=O)COC(=O)CCCC2=NS(=O)(=O)c3ccccc3N2)cc1C,-17.6,2.3,-7.1,-8.4,0.0,-6.2
COc1ccccc1-c1nc(-c2ccc(C)nc2OC)no1,-4.6,0.6,-1.5,26.0*,-0.4,1.8
CC1(C(=O)Nc2cccc3cccnc23)CCN1Cc1csc2ccccc12 (stereo not drawn),50.6*,-0.4,-2.9,-35.6,1.2,-6.5
N#Cc1ccccc1S(=O)(=O)N1CCN(c2nc(-c3cccnc3)nc3ccccc23)CC1,-4.3,-19.5,-2.2,10.7,6.6,50.2*
Cn1c(=O)c2[nH]c(COc3ccc(C(C)(C)C)cc3)nc2n(C)c1=O,-0.2,-14.4,4.0,-4.8,13.6,38.9*
O=C(CCN1C(=O)/C(=C\c2cccs2)SC1=S)Nc1ccc(C(=O)O)cc1,1.2,5.5,-3.5,-3.8,0.9,-0.8
SMILES,CHO-K1 Ca PAM,CHRM1 PAM,M1 ag,CHO-K1 Ca antag,CHO-K1 Ca ag,CHRM1 antagonist
Cc1ccc(C2=Nn3c(COc4ccc(Cl)cc4)nnc3SC2CC(=O)O)cc1 (stereo not drawn),-0.1,7.6,-12.6,12.3,-0.6,-3.9
O=c1[nH][nH]c2c1[C@H](CCc1cccc(Cl)c1)O[C@H](CCc1ccccc1)C2,12.7,.,.,-7.0,0.3,.
CC(=O)c1ccccc1OCCOc1ccccc1C(C)=O,6.8,-27.3,-6.7,-5.0,1.5,39.2*
COCCCNc1ccn2nc(-c3cccc(OCc4ccccc4)c3)cc2n1,-3.7,-11.4,-1.3,9.1,2.1,26.8*
C/C(=N\NC(=O)Cc1ccc(Cl)c(Cl)c1)c1cccnc1,6.6,1.7,-3.4,44.0*,0.3,-4.6
CCC1CCCCN1CCCNS(=O)(=O)c1ccc2c(c1)oc(=O)n2C (stereo not drawn),-11.9,-9.0,-4.7,0.2,0.7,23.1
Cc1ccc(C)c(-c2cc(C(=O)Nc3nccs3)c3ccccc3n2)c1,-4.3,-12.5,-2.6,4.0,4.2,33.3*
C[C@H](CO)N1C[C@H](C)[C@@H](CN(C)Cc2ccccc2)Oc2c(NC(=O)C3CC3)cccc2C1=O,-2.6,19.4,2.3,2.4,-0.7,-23.7
Cc1c(C)n(CCO)c2ncnc(Nc3ccc(F)cc3)c12,8.8,3.5,-3.1,-9.2,1.5,43.5*
CCC1(c2ccc(F)cc2)NC(=O)N(CC(=O)Nc2cccnc2Cl)C1=O (stereo not drawn),-27.9,5.8,16.8*,-2.6,8.9,-4.8
COc1cccc(CNc2ccc3c(c2)CCC3)c1,-6.5,-5.0,-2.5,-13.4,0.3,-17.2
CCC(C)(C)C(=O)Nc1ncc(S(=O)(=O)c2ccc([N+](=O)[O-])cc2)s1,13.9,-6.1,15.9,2.3,4.2,-11.2
CCOC(=O)N1CCN(C(=S)Nc2cccc(C)c2C)CC1,7.1,0.6,19.0*,4.7,-0.3,-9.2
CC(=O)Nc1ccc(NC(=O)C(C)OC(=O)C2CCCCC2)cc1 (stereo not drawn),-0.8,3.9,-2.3,0.3,0.1,6.3
CC(Nc1ncnc2ccccc12)c1ccccc1 (stereo not drawn),11.7,-7.3,-1.6,24.4*,11.0,26.6*
O=C(O)C1CCN(S(=O)(=O)c2ccc(N3CCC(O)CC3)c([N+](=O)[O-])c2)CC1,-6.0,-4.4,-2.8,-3.9,0.1,18.9
N#C/C(=C/c1ccc(O)cc1)C(=O)NCc1ccc(Cl)cc1,-15.2,3.5,8.4,5.0,1.7,7.3
CC(=O)Nc1c2c(nn1-c1ccc(F)cc1)CSC2,23.2,11.6,-2.2,-21.7,0.5,-15.9
O=C(COC(=O)c1cccc(Cl)c1)NCCN1C(=O)CSC1=O,9.2,-2.0,-4.7,-10.5,0.4,-3.9

# High-throughput results from PubChem BioAssay.
